TDP1 inh – blocks human tyrosyl-DNA phosphodiesterase 1. Q9NUW8. recombinant TDP1, AlphaScreen DNA substrate cleavage. Potency, µM (series often up to 130 µM), for inactives: at the top dose activity change, negative = inhibition, hits mostly inhibitors. 350,000 compounds, 0.28% hits. AID 485290; note: potency is the fitted concentration of half-maximal effect; nearly all actives have a fitted effect of over 40% in size
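Signal: AlphaScreen proximity between streptavidin donor and anti-FITC acceptor beads on intact substrate. Reaction: Tdp1 1 nM, substrate 15 nM final, 5 min RT after 15 min compound preincubation.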
Six1-Eya2 blk – inhibitors of human Six1/Eya2 interaction; Q15475+O00167; AlphaScreen GST-Six1/His-Eya2 binding, biochemical; stronger effect = lower value; activity change, % (concentration not given with the values); 360,000 compounds, 0.56% hits; in the data active = activity change below about -65%; inconclusive = mostly about -30% to -63%
Target sequence (O00167 whole entry, looked up): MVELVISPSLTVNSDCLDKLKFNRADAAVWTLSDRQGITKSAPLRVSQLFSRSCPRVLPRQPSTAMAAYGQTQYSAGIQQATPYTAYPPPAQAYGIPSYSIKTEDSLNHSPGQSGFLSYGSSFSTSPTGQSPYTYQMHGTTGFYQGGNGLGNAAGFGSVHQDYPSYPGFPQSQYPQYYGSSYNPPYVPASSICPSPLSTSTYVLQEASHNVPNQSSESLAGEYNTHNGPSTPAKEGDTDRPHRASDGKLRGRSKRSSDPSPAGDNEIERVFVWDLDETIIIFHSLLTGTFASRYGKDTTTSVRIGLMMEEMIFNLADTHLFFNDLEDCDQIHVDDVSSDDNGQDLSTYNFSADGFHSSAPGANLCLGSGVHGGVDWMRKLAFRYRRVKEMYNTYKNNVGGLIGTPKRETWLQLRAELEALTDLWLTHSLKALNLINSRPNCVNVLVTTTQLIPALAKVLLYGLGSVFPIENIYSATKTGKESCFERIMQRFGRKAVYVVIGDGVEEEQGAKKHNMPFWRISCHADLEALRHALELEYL
Target sequence (Q15475 whole entry, looked up): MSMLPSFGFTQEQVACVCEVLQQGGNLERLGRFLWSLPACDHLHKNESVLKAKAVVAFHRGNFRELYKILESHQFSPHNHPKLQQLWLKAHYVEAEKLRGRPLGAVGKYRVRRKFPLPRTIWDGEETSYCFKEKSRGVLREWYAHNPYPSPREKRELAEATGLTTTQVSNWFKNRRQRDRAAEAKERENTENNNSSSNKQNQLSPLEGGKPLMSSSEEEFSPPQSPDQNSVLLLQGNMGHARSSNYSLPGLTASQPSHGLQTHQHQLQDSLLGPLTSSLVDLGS
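Compounds are tested against tagged Six1 and Eya2 proteins bridged by glutathione donor and nickel acceptor beads; after a one-hour incubation at 37 °C without light, AlphaScreen emission is recorded.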
TDP1 cell CPT – DT40-hTDP1 cell growth loss with CPT; chicken DT40 Tdp1-/-;hTDP1 cells + 20 nM CPT, ATP luminescence, 48 h; Potency, µM (top dose mostly 46.2 µM), for inactives: at the highest dose activity change, negative = growth inhibition, hits mostly inhibitors; 420,000 compounds, 12% hits; AID 686979; note: potency is the fitted concentration of half-maximal effect; nearly all actives have a fitted effect of over 55% in size
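Chicken DT40 Tdp1-/- cells complemented with human TDP1, 400 cells/well, exposed to compounds plus 20 nM camptothecin for at least 48 h at 37 C; viability read as ATP content by CellTiter-Glo luminescence.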
TDP1 cell noCPT – qHTS for Inhibitors of human tyrosyl-DNA phosphodiesterase 1 (TDP1): qHTS in cells in absence of CPT; 420,000 compounds, 15% hits; Potency, µM (top dose mostly 46.2 µM), for the others: at the highest dose activity change, negative = growth inhibition, usual class: inhibitors; DT40 Tdp1-/- hTDP1 cells, no CPT, ATP luminescence, 48 h; note: potency is the fitted concentration of half-maximal effect; nearly all actives have a fitted effect of over 55% in size
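Chicken DT40 Tdp1-/- cells complemented with human TDP1, screened without camptothecin (DMSO vehicle only), 400 cells/well. Compounds pin-transferred, cells incubated at 37 °C for at least 48 hr. Growth read as ATP-dependent luminescence (CellTiter-Glo, 30 min at RT).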
IL1B secr inh – inhibitors of inflammasome signaling (IL-1 beta secretion) | THP-1 LPS/ATP IL-1B secretion, AlphaLISA, 16 h; stronger effect = lower value | activity change, % at 57.5 µM | 360,000 compounds, 4.7% hits; in the data active = activity change below about -50%; inconclusive = mostly about -30% to -49%
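Secreted IL-1B measured by AlphaLISA bead assay after 16 h compound exposure of THP-1 cells; compounds (final up to 57.5 uM) added 1 h before LPS (250 ng/mL) and ATP (1.25 mM) stimulation; lower signal means less secretion.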
CtBP-E1A inh – blocks the CtBP interaction with E1A; AlphaScreen GST-E1A/His-CtBP binding, 1536-well; stronger effect = lower value; activity change, % (test concentration not listed); 340,000 compounds, 0.49% hits; AID 651724; in the data active = activity change below about -65%; inconclusive = mostly about -30% to -63%
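Homogeneous bead-based format: GST-tagged E1A captured on glutathione donor beads, His-tagged CtBP on nickel acceptor beads; compounds precede bead addition by 2 h at 37 °C.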
Starred values were filed as active, the others as inactive; ? = inconclusive; / = no result shown. The list is not random: actives were taken first. Their share in the collection is about 18%. Unless noted, calls come from the whole dose curve; as a rule, active = well fitted curve in the direction sought with a large enough effect; inconclusive = small, poorly fitted or top-dose-only effect, or another doubt; inactive = no such curve, though single readings can be large; an effect the other way counts as inactive or inconclusive. % is set by controls: 0 for no effect and ±100 for the full control effect.

SMILES	TDP1 inh	Six1-Eya2 blk	TDP1 cell CPT	TDP1 cell noCPT	IL1B secr inh	CtBP-E1A inh
CSc1ccc(S(=O)(=O)Nc2ccc3c(c2)NC(=O)CC3)cc1	2.6%	1.7	?	23.1µM*	16.3	-24.9
COc1ccc(N2CCN(c3nc4ccc(C(=O)c5ccccc5)cc4n4cnnc34)CC2)cc1	2.8%	/	16.4µM*	-96.1%	/	/
CC(/C=N/NC(=O)c1nnn(-c2nonc2N)c1C)=C\c1ccccc1	3.0%	1.7	10.5%	1.3%	-2.3	-1.0
O=C1CCC(OCc2ccccc2)CCN1CC[C@@H](Sc1ccccc1)c1ccccc1 (stereo partly drawn)	/	-1.0	?	?	11.4	-1.5
COc1ccc(Cl)cc1NC(=O)CSc1nc(-c2ccco2)cc(C(F)(F)F)n1	-3.2%	/	18.4µM*	16.4µM*	/	/
CCCCS(=O)(=O)NC(=O)C1(C)CCN1C(=O)C/C=C/c1ccccc1 (stereo not drawn)	/	4.0	-7.4%	-8.7%	0.0	1.0
O=C(C[N+]1(CC#Cc2ccccc2)CCCCC1)c1ccccc1	0.0%	-0.4	16.4µM*	20.6µM*	-20.8	-0.9
CC(C)(C)n1nnnc1C(CCc1ccccc1)N1CCN(C/C=C/c2ccccc2)CC1 (stereo not drawn)	/	-15.2	?	14.6µM*	-26.8	-16.1
CN1CCN(CC(O)COc2ccc(C34CC5CC(CC(C5)C3)C4)cc2)CC1 (stereo not drawn)	5.5%	-4.9	?	13µM*	-99.1*	0.0
NC(c1csc(NC(=O)Nc2ccc(OC(F)(F)F)cc2)n1)C1CCCCC1 (stereo not drawn)	/	4.5	10.3µM*	9.2µM*	-111.8*	0.0
CCN(CC)c1ccc(C(=O)NNC(=O)CCl)cc1	10.5%	2.5	16.4µM*	?	?	-17.6
CCCn1c(=O)c2sccc2n2c(CCCC(=O)Nc3ccc(C)c(F)c3)nnc12	-7.7%	/	?	23.1µM*	/	/
COc1cc(/C=N/N(CCO)C2=NS(=O)(=O)c3ccccc32)cc(OC)c1OC	/	-65.5*	8.3%	?	53.2	-90.4*
COc1ccc(C(=O)SC2=NCCS2)cc1OC	1.0%	0.7	-10.4%	0.1%	0.0	34.4
COc1ccc(-n2nnnc2SCC(=O)c2ccc3c(c2)OCCO3)cc1	0.2%	23.6	?	-20.6%	2.4	0.0
Cc1nc2cccc(C(=O)Oc3ccc([N+](=O)[O-])cc3)c2o1	0.0%	-81.7*	-18.0%	-23.5%	-9.7	-14.8
Cc1ccc(S(=O)(=O)N2C[C@H]3N(C(=O)OC(C)C)N(C(=O)OC(C)C)C[C@H](OC(=O)NCC4CCCCC4)[C@@]3(O)C2)cc1	/	19.1	20.6µM*	25.9µM*	-17.0	-0.5
CSCCC(c1nnnn1C(C)(C)C)N1CCN(C/C=C/c2ccccc2)CC1 (stereo not drawn)	/	-26.1	?	?	-9.2	-12.8
CCC(C)[C@H]1CNC(=S)N1CCc1cc(C(F)(F)F)cc(C(F)(F)F)c1 (stereo partly drawn)	1.3%	-4.6	?	20.6µM*	-55.5*	3.3
CC(C)(C)c1ccc(C(=O)NCCN2CCOCC2)cc1	/	5.5	-6.7%	-10.8%	5.4	/
CN1OC[C@@H]2CN(S(=O)(=O)c3cccc(C(F)(F)F)c3)[C@H](c3ccc(-c4cccnc4)cc3)C[C@@H]21	/	11.0	29.1µM*	20.6µM*	21.8	-23.9
CCOc1ccc(S(=O)(=O)N(C)c2ccc(OCC(=O)NCc3ccco3)cc2)cc1	8.0%	-7.1	?	?	4.1	18.2
Cc1cccc(NC(=O)CSc2nnc(CNC(=O)c3ccco3)o2)c1C	4.9%	1.0	10.2%	21.9%	29.6	1.3
O=C(Cc1ccsc1)Nc1ccc(Cl)cc1Cl	1.6%	1.4	-1.6%	0.9%	-23.2	1.8
O=C(Nc1ccc(F)c(Cl)c1)c1cc(C2CCCCN2C(=O)C2CC2)on1 (stereo not drawn)	/	1.3	25.9µM*	14.6µM*	3.9	0.2
SMILES	TDP1 inh	Six1-Eya2 blk	TDP1 cell CPT	TDP1 cell noCPT	IL1B secr inh	CtBP-E1A inh
O=C(Nc1cccnc1)C1Cc2c(-c3ccccc3Oc3ccccc3)ccnc2O1 (stereo not drawn)	/	-5.9	?	23.1µM*	?	-1.6
CCOc1ccc(-c2ccc(SCC(=O)NCC3CCCO3)nn2)cc1 (stereo not drawn)	1.3%	-3.9	-1.0%	-14.9%	25.0	-0.3
CC12CCC(=O)N1C(C(=O)N1CCN(c3cccc(Cl)c3)CC1)CS2 (stereo not drawn)	1.5%	-2.2	-23.5%	-16.6%	23.1	1.6
Cc1nc(-c2cccc(S(=O)(=O)N3CCCCC3)c2)cs1	/	5.7	-14.1%	-26.0%	-89.2*	-8.6
CC(C)C(=O)Nc1ccc(C(=O)CN2C(=O)NC3(CCOc4ccccc43)C2=O)cc1 (stereo not drawn)	1.9%	-1.4	?	?	3.2	-4.1
CCOC(=O)C1CCCN(C(=O)c2ccccc2NC(=O)C2=C(C)OCCS2)C1 (stereo not drawn)	1.7%	3.4	-7.2%	6.5%	3.1	-1.1
Cc1cc(C)nc(Nc2ccc(F)cc2)n1	/	6.4	7.5%	0.7%	-8.9	2.6
COc1cccc(-c2nc(N3CCC(C)CC3)c3ccccc3n2)c1O	11.5%	-3.2	18.4µM*	20.6µM*	13.3	5.4
COc1ccc(CC(NC(C)=O)C(=O)NC2CCN(c3c4c(nc5ncnn35)CCC4)CC2)cc1 (stereo not drawn)	-11.7%	-3.1	-23.9%	0.0%	-8.6	-4.4
O=C(NCCN1CCN(c2ccccc2)CC1)c1cccn2c(=O)c3ccccc3nc12	0.0%	3.2	?	18.4µM*	-2.4	-2.8
CCOc1cccc(OCCOCCNC(C)(C)C)c1	-10.6%	8.6	-3.4%	-0.2%	0.0	-3.4
CC(SC1=NCCS1)C(=O)Nc1nnc(-c2ccc(Br)cc2)s1 (stereo not drawn)	2.2%	-1.6	?	?	-19.6	-18.8
O=c1cc(-c2cccc(F)c2)oc2ccccc12	/	-5.8	?	?	-2.0	-5.1
COc1ccc(-c2cc(OC(=O)c3cccc(Cl)c3)c3c(C)oc(C)c3c(=O)c2)cc1OC	4.9%	/	?	?	/	/
COc1cccc(CC(=O)Nc2ccc(F)c(S(=O)(=O)N3CCOCC3)c2)c1	/	8.3	-15.5%	-4.5%	-4.2	0.0
Cc1nn(C)c(C)c1CN(C)C(=O)c1cc2n(n1)C(C(F)(F)F)CC(c1cccs1)N2 (stereo not drawn)	-2.0%	0.4	25.9µM*	16.4µM*	-5.7	-2.5
O=C(NCCCc1nc2ccccc2n1Cc1ccccc1)C1CCCCC1	5.1%	/	18.4µM*	16.4µM*	/	/
CC12CCC(=O)N1C(C(=O)N1CCN(c3ccc([N+](=O)[O-])cc3)CC1)CS2 (stereo not drawn)	0.1%	-2.0	?	20.6µM*	1.7	-2.5
O=C(Oc1ccc(C(=S)N2CCOCC2)cc1)c1cccc(Cl)c1	4.2%	-80.0*	-8.1%	-5.0%	5.1	0.3
